Data reported in PubChem BioAssay (EPA / NIEHS).
Values joined by “and” are separate entries in the source; they are usually repeats but may differ in a detail not shown here. Identical values can stand only once. The source holds several records for some structures; these can differ, active in one and inactive in another. Active and inactive are the calls of the source. Rule for the calls: active = hit-call score of the fitted dose curve at least 0.9, where 1 is the maximum; inactive = score below 0.9.

Key:
[1] = read-out: Epidermal growth factor receptor (EGFR), EGFR (gene 1956); assay: BSK_BE3C_EGFR: BioMAP Diversity Plus: BE3C Assay for Epidermal growth factor receptor (EGFR) Biomarker Activity (AID 2284281); settings: primary human bronchial epithelial cells
Outline: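 Measured 24 h after dosing in primary human bronchial epithelial cultures, EGFR was read by ELISA; gain of signal over DMSO control defined activity.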

KRT18 (gene 3875) = assay: BSK_BE3C_Keratin818: BioMAP Diversity Plus: BE3C Assay for Keratin 818 Biomarker Activity (AID 2284282); settings: primary human bronchial epithelial cells
Outline: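 In this multiplexed primary-cell system, bronchial epithelial cells were dosed and harvested at 24 h. Keratin 8/18 was determined by ELISA and analysed for increases over DMSO controls.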

[2] = read-out: Matrix Metallopeptidase 9 (MMP9), MMP9 (gene 4318); assay: BSK_BE3C_MMP9: BioMAP Diversity Plus: BE3C Assay for Matrix Metallopeptidase 9 (MMP9) Biomarker Activity (AID 2284283); settings: primary human bronchial epithelial cells
Outline: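 Human primary bronchial epithelial cells exposed 24 h to compound. MMP9 quantified by ELISA. SRB total-protein staining of parallel cultures assesses cytotoxicity. Positive-direction fit relative to DMSO.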

[3] = read-out: Plasminogen activator inhibitor-1 (PAI1), SERPINE1 (gene 5054); assay: BSK_CASM3C_PAI1: BioMAP Diversity Plus: CASM3C Assay for Plasminogen activator inhibitor-1 (PAI1) Biomarker Activity (AID 2284284); settings: primary human coronary artery smooth muscle cells;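 note: PAI-1 protein level measured by ELISA 24 h after dosing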
[4] = read-out: Monocyte Chemoattractant Protein-1 (MCP1), CCL2 (gene 6347); assay: BSK_hDFCGF_MCP1: BioMAP Diversity Plus: hDFCGF Assay for Monocyte Chemoattractant Protein-1 (MCP1) Biomarker Activity (AID 2284285); settings: primary human foreskin fibroblasts
Outline: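 MCP-1 ELISA readout was taken 24 hours after dosing primary human dermal fibroblasts in the hDFCGF system, with DMSO as baseline. Parallel sulforhodamine B staining of total protein tracked overt cytotoxicity.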

[5] = read-out: Vascular cell adhesion molecule 1 (VCAM1), VCAM1 (gene 7412); assay: BSK_IMphg_VCAM1: BioMAP Diversity Plus: IMphg Assay for Vascular cell adhesion molecule 1 (VCAM1) Biomarker Activity (AID 2284286); settings: primary human endothelial cells with macrophages
Outline: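 ELISA read-out of VCAM-1 on venular endothelial cell/macrophage co-cultures at 24 h post-treatment, with DMSO as baseline and positive-direction fitting. Parallel sulforhodamine B total-protein staining (560 nm) served as the overt cytotoxicity measure.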

[6] = read-out: Intercellular Adhesion Molecule 1 (ICAM1), ICAM1 (gene 3383); assay: BSK_hDFCGF_ICAM1: BioMAP Diversity Plus: hDFCGF Assay for Intercellular Adhesion Molecule 1 (ICAM1) Biomarker Activity (AID 2284287); settings: primary human foreskin fibroblasts
Outline: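 ICAM-1 ELISA readout 24 h after dosing, DMSO as baseline, in human dermal foreskin fibroblast cultures. Cytotoxicity checked in parallel wells by SRB staining (0.1% SRB, 10% TCA fixation, 560 nm).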

CD40, CD40 (gene 958) = assay: BSK_IMphg_CD40: BioMAP Diversity Plus: IMphg Assay for CD40 Biomarker Activity (AID 2284288); settings: primary human endothelial cells with macrophages
Outline: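 ELISA read-out of cell-surface CD40 at 24 h in human venular endothelial cell/macrophage co-cultures. Activity fitted in the positive direction against DMSO; parallel SRB staining (560 nm) gauges overt cytotoxicity.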

[7] = read-out: TIMP metallopeptidase inhibitor 2 (TIMP2), TIMP2 (gene 7077); assay: BSK_hDFCGF_TIMP2: BioMAP Diversity Plus: hDFCGF Assay for TIMP metallopeptidase inhibitor 2 (TIMP2) Biomarker Activity (AID 2284289); settings: primary human foreskin fibroblasts
Outline: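 Primary human foreskin fibroblasts in the hDFCGF system, dosed for 24 h; TIMP-2 level measured by ELISA, fitted in the positive direction against DMSO; cytotoxicity checked in parallel by sulforhodamine B total protein staining.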

[8] = read-out: Interleukin-1 alpha (IL1a), IL1A (gene 3552); assay: BSK_IMphg_IL1a: BioMAP Diversity Plus: IMphg Assay for Interleukin-1 alpha (IL1a) Biomarker Activity (AID 2284290); settings: primary human endothelial cells with macrophages
Outline: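 IL-1α is quantified by ELISA at 24 h in the endothelial/macrophage IMphg co-culture, with gain of signal fitted relative to DMSO. Parallel SRB total-protein staining flags overt toxicity.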

[9] = read-out: E-selectin (Homo sapiens) (UniProt P16581); assay: BSK_IMphg_ESelectin: BioMAP Diversity Plus: IMphg Assay for Eselectin Biomarker Activity (AID 2284291); settings: primary human endothelial cells with macrophages
Outline: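 Analysed against DMSO baseline in the positive fitting direction, this endpoint is an ELISA read of E-selectin. It comes from human venular endothelial cells co-cultured with macrophages, sampled 24 h post-dose.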

[10] = BSK_IMphg_SRB: Viability Assessment in the BioMAP Diversity Plus: IMphg Assay (AID 2284292); settings: primary human endothelial cells with macrophages;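 note: measured one day after compound addition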
Outline: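 SRB viability endpoint: cultures of human endothelial cells plus macrophages fixed with 10% TCA, stained with 0.1% SRB, read at 560 nm 24 h post-dosing. Only gain-of-signal fitted, relative to DMSO.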

[11] = read-out: Macrophage colony-stimulating factor (MCSF), CSF1 (gene 1435); assay: BSK_IMphg_MCSF: BioMAP Diversity Plus: IMphg Assay for Macrophage colony-stimulating factor (MCSF) Biomarker Activity (AID 2284293); settings: primary human endothelial cells with macrophages
Outline: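 M-CSF was measured by ELISA in human venular endothelial cell/macrophage co-cultures dosed for 24 hours. Sulforhodamine B staining of parallel cultures assessed cytotoxicity; data fitted against DMSO baseline.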

[12] = read-out: Interleukin-10 (IL10), IL10 (gene 3586); assay: BSK_IMphg_IL10: BioMAP Diversity Plus: IMphg Assay for Interleukin-10 (IL10) Biomarker Activity (AID 2284294); settings: primary human endothelial cells with macrophages
Outline: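 IL-10 read by ELISA after 24 h chemical exposure of primary human venular endothelial cell/macrophage cocultures, with DMSO as baseline. Parallel SRB staining (560 nm) gauged overt cytotoxicity.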

[13] = BSK_IMphg_SRB.Mphg: Macrophage Viability Assessment in the BioMAP Diversity Plus: IMphg Assay (AID 2284295); settings: primary human endothelial cells with macrophages
Outline: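 Cytotoxicity read-out: parallel cultures fixed with 10% TCA, stained with 0.1% sulforhodamine B, read at 560 nm. System combines venular endothelium and macrophages; sampled 24 h post-dosing, fitted positively relative to DMSO control.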

[14] = read-out: Thrombomodulin, THBD (gene 7056); assay: BSK_LPS_Thrombomodulin: BioMAP Diversity Plus: LPS Assay for Thrombomodulin Biomarker Activity (AID 2284296); settings: primary human HUVEC with PBMC
Outline: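 Thrombomodulin on the surface of LPS-activated endothelial/PBMC co-cultures was quantified by ELISA at 24 hours post-dosing, with DMSO as baseline. Parallel SRB total-protein staining flagged overt cytotoxicity.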

Measured: AC50

Chain of E-selectin (Homo sapiens) (P16581 whole entry, looked up): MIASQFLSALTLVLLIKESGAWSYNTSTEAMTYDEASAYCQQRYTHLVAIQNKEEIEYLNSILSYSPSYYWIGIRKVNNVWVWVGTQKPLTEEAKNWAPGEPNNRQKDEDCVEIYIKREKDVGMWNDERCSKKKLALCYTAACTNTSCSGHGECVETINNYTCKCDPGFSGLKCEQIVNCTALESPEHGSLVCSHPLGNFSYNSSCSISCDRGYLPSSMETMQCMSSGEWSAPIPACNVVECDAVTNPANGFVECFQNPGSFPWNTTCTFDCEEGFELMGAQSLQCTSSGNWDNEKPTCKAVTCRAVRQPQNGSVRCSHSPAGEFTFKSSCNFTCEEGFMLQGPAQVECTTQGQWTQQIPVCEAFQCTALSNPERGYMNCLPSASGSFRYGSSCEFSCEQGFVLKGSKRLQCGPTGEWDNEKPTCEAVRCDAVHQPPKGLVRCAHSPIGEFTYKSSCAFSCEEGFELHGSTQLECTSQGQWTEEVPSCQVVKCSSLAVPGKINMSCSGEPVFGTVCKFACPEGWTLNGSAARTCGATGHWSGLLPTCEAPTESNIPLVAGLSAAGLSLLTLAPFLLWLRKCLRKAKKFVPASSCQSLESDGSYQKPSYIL

O=S(=O)(OCCOC(F)(F)F)C(F)(F)F
inactive: [1] | KRT18 (gene 3875) | [2] | [3] | [4] | [5] | [6] | CD40, CD40 (gene 958) | [7] | [8] | [9] | [10] | [11] | [12] | [13] | [14]

FC(F)(F)C(F)(F)C(F)(F)C(F)(F)C(F)(F)C(F)(F)C(F)(F)C(F)(F)CCS
inactive: [1] | KRT18 (gene 3875) | [2] | [3] | [4] | [5] | [6] | CD40, CD40 (gene 958) | [7] | [8] | [10] | [11] | [12] | [14]
active: [4] 1.2 µM | [7] 0.0245 µM

OCCCC(F)(F)C(F)(F)C(F)(F)F
inactive: [1] | KRT18 (gene 3875) | [2] | [3] | [4] | [5] | [6] | CD40, CD40 (gene 958) | [7] | [8] | [9] | [10] | [11] | [12] | [14]

C=CC(=O)OCC(F)(F)C(F)(F)C(F)(F)C(F)(F)COC(=O)C=C
active: [1] 7.87 µM and 14.5 µM | KRT18 (gene 3875) 10.7 µM | [2] 7.28 µM and 11.8 µM | [3] 53.7 µM and 53.4 µM | [4] 7.35 µM and 7.89 µM | [5] 30.4 µM and 23.4 µM | [6] 10.6 µM and 10.3 µM | CD40, CD40 (gene 958) 18.8 µM and 25 µM | [7] 12.4 µM and 12.7 µM | [8] 30 µM | [12] 24.4 µM and 33.7 µM | [13] 21.5 µM and 51.8 µM | [14] 51.4 µM
inactive: KRT18 (gene 3875) | [8] | [10] | [11] | [14]

C=C(C)C(=O)OCC(F)(F)C(F)(F)C(F)(F)F
inactive: [1] | KRT18 (gene 3875) | [2] | [3] | [4] | [5] | [6] | CD40, CD40 (gene 958) | [7] | [8] | [9] | [10] | [11] | [12] | [14]

OCC(F)(F)C(F)(F)C(F)(F)F
inactive: [1] | KRT18 (gene 3875) | [2] | [3] | [4] | [5] | [6] | CD40, CD40 (gene 958) | [7] | [8] | [9] | [10] | [11] | [12] | [13] | [14]

OCCCC(F)(F)C(F)(F)C(F)(F)C(F)(F)C(F)(F)C(F)(F)C(F)(F)F
inactive: [5] | [8] | [11] | [12] | [13]
active: [1] 20.4 µM and 47.3 µM | KRT18 (gene 3875) 50.6 µM and 48.5 µM | [2] 47.3 µM and 55.3 µM | [3] 45.3 µM and 48.2 µM | [4] 16.1 µM and 17.6 µM | [5] 54.6 µM | [6] 18.3 µM and 20.1 µM | CD40, CD40 (gene 958) 42.5 µM and 53 µM | [7] 14.4 µM and 16.8 µM | [10] 51.8 µM and 47.2 µM | [11] 45.8 µM | [12] 54.9 µM | [13] 46.3 µM | [14] 49.4 µM and 45.6 µM

CCO[Si](CCC(F)(F)C(F)(F)C(F)(F)C(F)(F)C(F)(F)C(F)(F)F)(OCC)OCC
inactive: [1] | KRT18 (gene 3875) | [2] | [3] | [4] | [5] | [6] | CD40, CD40 (gene 958) | [7] | [8] | [9] | [10] | [11] | [12] | [14]

OCC(F)(F)C(F)(F)C(F)(F)C(F)(F)C(F)(F)C(F)(F)F
inactive: [1] | KRT18 (gene 3875) | [2] | [3] | [4] | [5] | [6] | CD40, CD40 (gene 958) | [7] | [8] | [10] | [11] | [12] | [14]
active: [1] 48.7 µM | [4] 23 µM | [7] 42.2 µM

O=C(Cl)C(F)(F)C(F)(F)C(F)(F)C(F)(F)C(F)(F)C(F)(F)C(F)(F)C(F)(F)F
active: [1] 39 µM and 43.6 µM and 45.5 µM | KRT18 (gene 3875) 47.8 µM and 43.9 µM and 46.8 µM | [2] 55.1 µM and 54.8 µM | [4] 49.5 µM and 46.4 µM | [5] 35.9 µM and 46.8 µM and 46.3 µM | [6] 16.5 µM and 19.9 µM | CD40, CD40 (gene 958) 36.6 µM | [7] 1.59 µM | [10] 54.8 µM and 40 µM and 47.8 µM | [12] 51.8 µM and 44.2 µM | [14] 40.9 µM and 21.5 µM
inactive: [3] | [4] | [6] | CD40, CD40 (gene 958) | [7] | [8] | [11] | [12] | [14]
